Assay results published in PMC12864922, “TDP-43 directly inhibits mRNA accumulation in neurites through modulation of mRNA stability”.
In all, about 9,900 sequences were measured (“r (bound/input frequency ratio)”: median about 0.7, highest 2% from about 6.5 on). The full list was thinned out, with the highest values kept by preference.

B1: ENSMUSG00000029028.98|Lrrc47 (ssRNA)
RNA: GGGAGUUCUACAGUCCGACGAUCGCUUCGAUAUCCGCAUGCUAUGUGGGUGUGCUGUAGAUUCUGUGUAACUGGUUCUUUGCUGUUUCUCUGGGUGUUUUAAGGUGUCUGCUUUUGUCCAGGUGACUGUGGUAAUGUGAGUUUGCAUCAUCAUCAUAGCUCCAAUGUGACUCUCCUGUCUCCUGUCCUCAUGGAUCACUCAGUAACUGCUGGGGAUGUUCUGAAUCAUGUGGCCUGUGGCCGUGCUGGAGAGUCAGGUUGAACGCAGGCAUUCUAUUGAACAGUAUUUAUUUUUCUACAACAUCUCUUGCGGUCGCACUAGUGUGGAAUUCUCGGGUGUCAAGG
B2: ENSMUSG00000090935.301|Synj2bp|248:252 (ssRNA)
RNA: GGGAGUUCUACAGUCCGACGAUCGCUUCGAUAUCCGCAUGCUAGCCUUAGUUGCUAUUUUACAGUACUGUUAAAGGAUCCAUUGGCAUGGGAUGGGAAGCAGCAGGGCCCAAUCAACCAUCAAGACAUCUGAAAAAGAUCAUGUCUCAAGGUGGCACUUGAGCCUUCAAAACUGCUUAACAAUUCUCAGUUUCUAGUGUCAGACAAAAAGCCUAAGGGAAGGAACUGCCCUCCUGGUAGGAUGGACCUGAAUCAGCCUGCUUCUGACUGAGUUAGGAUGAGAAGGCAUUGCAUACGGUUUUCUCUCUUGCGGUCGCACUAGUGUGGAAUUCUCGGGUGUCAAGG
B3: ENSMUSG00000032194.203|Kank2 (ssRNA)
RNA: GGGAGUUCUACAGUCCGACGAUCGCUUCGAUAUCCGCAUGCUACUGCACCUUUCUCUAACUGGGGUUCCUUUCUGGCCCCAGGAUCUCAGUGUGGUUCGUGGGGGGAUUUUGUUGUUGUUUCUUUGUUUCUUUUCUUCAUAAAGAAGAAAAAGGAAACAACUUCUAGAUGUGCCUUGCGAUAGGGAGGACUUUGUCCUCUCAAGUCUCCCUGUCGUAUCCAGAUCACAGCUGAACCCACUGGGCCUUGGCGCCAAACCUCAGCAGGGCAGCAUUGAGACUCAUGGACUAAAGGAAAGUGUUCACUCUUGCGGUCGCACUAGUGUGGAAUUCUCGGGUGUCAAGG
B4: ENSMUSG00000043670.75|Diras1|97:102 (ssRNA)
RNA: GGGAGUUCUACAGUCCGACGAUCGCUUCGAUAUCCGCAUGCUAUUUGAUCCCUGUGGAUCUGAAAACAGGGACCUGGCUAAGGAACUGCUCAUCCCAGUCAGGCCCAGAGAGGUUACCUUGCCUCUCCAUCUCUGUCCCACACACCCCAGCCAUGCCCACUGUCCCUGUCCCUCACAUUCUAUCACUGUGACCUCUGGGGAGUGCCCAUUGACCUCAUCUUCCUUCACUAAUAUCUUAUUUCUUUCACCUGAUCCUGUCCUUUCCCCGUGACCUCUGACCUGUGGCCUUCCCUGGGUCCAGAACUCUUGCGGUCGCACUAGUGUGGAAUUCUCGGGUGUCAAGG
B5: ENSMUSG00000061578.22|Ksr2|4:9;112:122;211:217;222:226 (ssRNA)
RNA: GGGAGUUCUACAGUCCGACGAUCGCUUCGAUAUCCGCAUGCUAACCACACACAUGACGUCACAGAGGCUGUCCACACCUUCGACUUGUACCCCGUUACUCAGGCACGAUCAGGGACCACUCAACUAGGACCAAACUGGGCCAGAGAGGGUCCCAACACACCACACAAGGAGCCACAGACUGAGCACACCACCUCGGACUGUGGAGACCAAGACACAUGCCCAGUGGGCAGACUCAGACUCACACGCUGGACCACACACACCGCAACACACUACACAUGGACAGGGCCAACUGCUAUCCUUCUGCUCUUGCGGUCGCACUAGUGUGGAAUUCUCGGGUGUCAAGG
B6: ENSMUSG00000031028.295|Tub (ssRNA)
RNA: GGGAGUUCUACAGUCCGACGAUCGCUUCGAUAUCCGCAUGCUAUCCCAGGUUGGACACUCGACGAAAGGCACACCUGCUGCAGCAGGUUCUGACACACCUGAGCCAUACAUUGCCAUCAGAGAACCCUCAGCGAGGUAGCCUUUGUUUACAGUCUAGUUUCUAGAGGGCAGUAGGACUUCCAUGCUGGGGCUGGCCUAUCUCCUGAUGAAAGAUUACAGUGCCAUCUCCUUCCCAUAGUUCUGUGUCUGCCCUCCCUCCCUGACUUUAUAGGGAGAAAUCUCCUGACAUUAGAGGUGAUAGAACUCUUGCGGUCGCACUAGUGUGGAAUUCUCGGGUGUCAAGG
B7: ENSMUSG00000031028.549|Tub (ssRNA)
RNA: GGGAGUUCUACAGUCCGACGAUCGCUUCGAUAUCCGCAUGCUAAUAGAUGGACAGCCUGGUUUCCCUUCUCAGCAGUCCUGGCCUCCCCUUCUCUGUAUUCCUUGCCCCAGCUACGAUAUCCUCAUGGGAUUUCAGGAUGCCAGGUGCCAUCAAAGCAUGCUUUUUUGUGGUGCCUAGCACUGUGACUGGGGCCCAACUGCCCUGCAGAGUUGGGACCUUGCACUGCCCUAGACCCUGGCUUUAGAUCUGCUUCAGUCUCCAGAACAGGCUAUGGGAUAGAUUUUUCUUUCAGUUUAUGGCCACUCUUGCGGUCGCACUAGUGUGGAAUUCUCGGGUGUCAAGG
B8: ENSMUSG00000061578.336|Ksr2 (ssRNA)
RNA: GGGAGUUCUACAGUCCGACGAUCGCUUCGAUAUCCGCAUGCUAGGAGUGACCAGUCACCUGCCUCCCAGGGUUCUGCCUUGCCCUUAAGCUAGGGUCCUUCAAGCAUCCACAGACUUAGAGUGUGGUGGUAACAUGCUUGUAAUCCUGGCACUCUGGAGGCUGAGGCAGGAGGAUAACAAGUCUAGACUAUAUAUGAUUUCUGAGGGUCUGUUAGUGAAUAAGUACCUGGAUGACAUGGGACAAGUCCCAGCCUUCCCUGCUCCUGCGCUGCUCUUCCUCUUAUGGGAUAGGGUCUAGGUCAACUCUUGCGGUCGCACUAGUGUGGAAUUCUCGGGUGUCAAGG
B9: ENSMUSG00000061578.503|Ksr2 (ssRNA)
RNA: GGGAGUUCUACAGUCCGACGAUCGCUUCGAUAUCCGCAUGCUAGGGAUUAAAGGUGUGUACCACCAUUGCAAUCUUGAACUCUUGACCAAUAGAAAUCCUAGACUAGUGUUGCUAGGCAACUGACUGUAUUCAGGACACCCAGGGUGGGAGGUGGAUGGAGCUCUUGCCUAACACACACCAAGCCCCAAGUUCCAUCCCCAGUCCCACACAAACCAGAUAUGAUGGUGUGUGCCUAUGUCCCCCACACACGAGAGAGCUGGAGGCAGGAGGAUCAGAAGUUCAGGGCCAUCCUUAAUCAUACACUCUUGCGGUCGCACUAGUGUGGAAUUCUCGGGUGUCAAGG

The binders below were run against TDP-43 (Homo sapiens, UniProt Q13148 1-414) (assay: RNA Bind-n-Seq with designed 260-mer pool; 25 mM Tris-HCl, 150 mM KCl, 3 mM MgCl2, BSA (printed 500 mg/mL), 20 units/mL SUPERase IN; pH not stated; 500 nM RNA pool, 1 h, 4 C; TDP-43 5, 50, 500 nM; high values mean tight binding). Conditions: protein: recombinant; tags: SBP (GST cleaved off with PreScission; pGEX-GST-SBP).
TDP-43, sequence (Q13148 whole entry): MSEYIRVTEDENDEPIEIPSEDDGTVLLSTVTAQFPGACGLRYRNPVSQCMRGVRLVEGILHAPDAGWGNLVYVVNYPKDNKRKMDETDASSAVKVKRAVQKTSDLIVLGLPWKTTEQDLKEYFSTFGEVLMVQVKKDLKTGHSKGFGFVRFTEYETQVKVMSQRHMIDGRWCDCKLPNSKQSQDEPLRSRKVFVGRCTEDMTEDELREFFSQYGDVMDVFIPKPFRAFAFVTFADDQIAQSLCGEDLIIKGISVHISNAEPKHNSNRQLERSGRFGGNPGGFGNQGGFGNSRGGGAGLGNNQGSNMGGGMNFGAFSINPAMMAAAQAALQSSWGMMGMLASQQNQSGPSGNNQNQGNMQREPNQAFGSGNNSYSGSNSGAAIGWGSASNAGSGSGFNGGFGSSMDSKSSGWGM
How it was run: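 An in vitro-transcribed pool of 260-nt 3′ UTR oligos (500 nM) was incubated for 1 h at 4 °C with recombinant SBP-tagged TDP-43 at 5, 50 or 500 nM held on streptavidin beads. The buffer contained 25 mM Tris-HCl, 150 mM KCl, 3 mM MgCl2, BSA and SUPERase IN. Biotin-eluted bound RNA was sequenced, and binding, R, is each oligo's normalized read abundance in the bound sample over that in input.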
For B1, the binding signal was 1.29 R (bound/input frequency ratio). B2 was tested, and the binding signal was 0.248 R (bound/input frequency ratio). In the case of B3, the binding signal is reported as 0.26 R (bound/input frequency ratio). For B4, the binding signal was 2.78 R (bound/input frequency ratio). In the case of B5, the binding signal is reported as 1.84 R (bound/input frequency ratio). With B6 the binding signal was 0.563 R (bound/input frequency ratio). In the case of B7, the binding signal is reported as 0.419 R (bound/input frequency ratio). For B8, the binding signal was 0.934 R (bound/input frequency ratio). For B9, the binding signal was 1.74 R (bound/input frequency ratio).
